We go through 22 compounds from PubChem BioAssay.

Active and inactive are the calls of the source. The rule behind the calls is not given here.

The subject of this assay is Aerobactin synthetase IucA (Klebsiella pneumoniae, hypervirulent). Description: IucA enzyme inhibition, biochemical, LOPAC library, absorbance readout (AID 1346212).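 Note: 100% = no compound wells and 0% = no enzyme wells.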 To be noted: IucA enzyme assay, absorbance (OD) readout; active compounds read low;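 tested at 8 µM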.
As usually defined, the remaining activity is the signal under treatment as a percentage of the control signal. With `C/C(=C\c1ccc(C(=O)O)cc1)c1ccc2c(c1)C(C)(C)CCC2(C)C`, the remaining activity is 97.8% (inactive). The same measure for `O=c1cc(O)cc(/C=C/c2ccc(O)c(O)c2)o1`: 93.8% (inactive); for `O=C(O)CCC/C=C\C[C@@H]1[C@@H](/C=C/[C@H](O)C2Cc3ccccc3C2)[C@@H](F)C[C@@H]1O`: 97.7% (inactive). `CN1[C@@H]2CC[C@H]1CC(OC(=O)[C@H](CO)c1ccccc1)C2` (some centres not stated): the remaining activity was 107% (inactive). Consider `O=C(O)CN(CCN(CC(=O)O)CC(=O)O)CCN(CC(=O)O)CC(=O)O`, for which the remaining activity is 90.9% (inactive). Under `N=C(N)SCCc1cnc[nH]1` stands 122% (inactive).

For the compound `NC(N)=N[C@@H](CCC(=O)O)C(=O)O`, the remaining activity was 115% (inactive).

With `Nc1ncnc2c1nc(Sc1ccc(Cl)cc1)n2C1OC2COP(=O)(O)O[C@@H]2[C@@H]1O` (some centres not stated), the remaining activity was 108% (inactive). Under `COc1cc2nc(N3CCN(C(=O)OCc4ccccc4)[C@H](C(=O)NC(C)(C)C)C3)nc(N)c2cc1OC` stands 91.6% (inactive). Take `NC[C@@H]1O[C@H](O[C@H]2[C@@H](O)[C@H](O[C@@H]3[C@@H](O)[C@H](N)C[C@H](N)[C@H]3O[C@H]3O[C@H](CO)[C@@H](O)[C@H](O)[C@H]3N)O[C@@H]2CO)[C@H](N)[C@@H](O)[C@@H]1O`: the remaining activity was 104% (inactive).

With `O=c1ccc2c(OCCCCc3ccccc3)c3ccoc3cc2o1`, the remaining activity is 123% (inactive).

On to `CCCCCCCCCCCCCCC[C@H](O)[C@H](N)CO`, for which the remaining activity is 83.3% (inactive). With `Cn1c(=O)c2[nH]c(-c3ccccc3)nc2n(C)c1=O`, the remaining activity was 124% (inactive). For `COc1cc2ncnc(Nc3cccc(Cl)c3)c2cc1OC`, the remaining activity is 106% (inactive).

On to `Nc1nc(Cl)nc2c1ncn2[C@@H]1O[C@H](COP(=O)(O)OP(=O)(O)OP(=O)(O)O)[C@H](O)C1O` (some centres not stated), for which the remaining activity was 104% (inactive).

Turning to `Nc1nc2ccc(Cl)cc2c2nc(-c3ccco3)nn12`, the remaining activity was 104% (inactive). Under `CC(C)NC[C@@H](O)COc1ccc(CC(N)=O)cc1` stands 117% (inactive); under `CNCCc1cnc(CCC(c2ccccc2)c2ccccc2)[nH]1`, 110% (inactive); under `NC1(C(=O)O)CCc2cc(C(=O)O)ccc21` (configuration not stated), 110% (inactive).

Regarding `Cc1cccc(C)c1OCC(N)C(C)C` (configuration not stated), the remaining activity was 97.7% (inactive).

Turning to `CC(C)C[C@H](NC(=O)[C@@H](O)[C@H](N)Cc1ccccc1)C(=O)O`, the remaining activity is 108% (inactive). For the compound `CC1=C(/C=C/C(C)=C/C=C/C(C)=C/C=C/C=C(C)/C=C/C=C(C)/C=C/C2=C(C)C(=O)[C@@H](O)CC2(C)C)C(C)(C)C[C@H](O)C1=O`, the remaining activity is 107% (inactive).
